Screening results deposited in PubChem BioAssay by Johns Hopkins Ion Channel Center.
The list is not random: actives were taken first. Their share in the collection is about 1.6%.
KCNQ2 block = blocks the rat KCNQ2 potassium channel; CHO-K1 KCNQ2, FluxOR thallium flux, 20 min; stronger effect = lower value; B-score at 10 µM; 310,000 compounds, 1.1% hits; AID 2156;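 active = fluorescence ratio B-score at most minus 3 library SDs, with starting brightness B-score within 2 library SDs, cut at about -5.5 in these data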
Target sequence (O88943 whole entry, looked up): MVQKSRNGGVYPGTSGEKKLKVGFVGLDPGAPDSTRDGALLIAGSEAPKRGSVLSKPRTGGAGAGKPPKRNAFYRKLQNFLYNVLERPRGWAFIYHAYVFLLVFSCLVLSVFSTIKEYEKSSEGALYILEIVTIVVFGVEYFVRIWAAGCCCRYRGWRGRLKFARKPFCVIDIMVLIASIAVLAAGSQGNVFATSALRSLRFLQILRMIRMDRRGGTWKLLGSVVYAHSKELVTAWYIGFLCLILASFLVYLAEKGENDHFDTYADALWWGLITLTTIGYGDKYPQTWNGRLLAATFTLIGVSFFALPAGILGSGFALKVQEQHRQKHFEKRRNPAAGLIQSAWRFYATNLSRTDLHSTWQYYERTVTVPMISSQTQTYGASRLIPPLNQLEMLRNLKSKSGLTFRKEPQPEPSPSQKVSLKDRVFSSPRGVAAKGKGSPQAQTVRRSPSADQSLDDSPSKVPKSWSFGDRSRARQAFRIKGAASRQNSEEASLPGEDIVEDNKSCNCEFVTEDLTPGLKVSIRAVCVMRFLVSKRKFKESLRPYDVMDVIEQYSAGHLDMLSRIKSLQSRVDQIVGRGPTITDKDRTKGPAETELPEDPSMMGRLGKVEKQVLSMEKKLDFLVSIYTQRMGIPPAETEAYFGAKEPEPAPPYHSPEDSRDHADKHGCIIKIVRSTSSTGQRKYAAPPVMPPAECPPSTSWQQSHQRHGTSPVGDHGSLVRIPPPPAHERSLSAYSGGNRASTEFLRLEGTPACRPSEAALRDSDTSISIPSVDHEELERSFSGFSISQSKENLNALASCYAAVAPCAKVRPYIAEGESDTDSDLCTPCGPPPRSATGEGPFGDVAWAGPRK
KCNQ2 pot = potentiators of rat KCNQ2 potassium channel. CHO-K1 KCNQ2, FluxOR thallium flux fluorescence; stronger effect = higher value. AID 2239. 310,000 compounds, 0.54% hits. B-score at 10 µM;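 active = fluorescence ratio B-score at least 3 SD of library B-scores, with initial fluorescence B-score within 3 of them, cut at about 5.3 in these data; same plate scores as AID 2156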;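 also: B-score of peak minus minimum over baseline fluorescence ratio after K+ and Tl+ stimulus; positive B-score means potentiation of KCNQ2 with more thallium influx and brighter signal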
* marks the source's active call; other numbers are inactive results.

What do the screens show for `Cc1ccc(N(CC(=O)Nc2ccccc2-c2ccccc2)S(=O)(=O)c2ccccc2)c(C)c1`?
KCNQ2 block: -7.7*; KCNQ2 pot: -7.7

What do the screens show for `CC(C(=O)N1CCc2ccccc2C1)N1C(=O)c2ccccc2C1=O` (stereo not given)?
KCNQ2 block: inactive; KCNQ2 pot: 0.16

How did COc1ccc(OC)c(-c2cc(C(=O)Nc3cccc(Cl)c3)no2)c1 do in these assays?
KCNQ2 block: -7.5*; KCNQ2 pot: -7.5

What do the screens show for `CC(C)c1ccc(N=C2N=C(N)c3ccccc32)cc1`?
KCNQ2 block: inactive

Results for COc1ccc(-c2nn(-c3ccccc3)cc2C(=O)NCC(c2cccs2)N2CCOCC2)cc1 (stereo not given) ?
KCNQ2 block: inactive

Results for Cc1cc(C)cc(NC(=O)c2cccn2-c2ncc(C(F)(F)F)cc2Cl)c1 ?
KCNQ2 block: -7.2*; KCNQ2 pot: -7.2

How did N#Cc1c(-c2ccccc2F)cc(C2CC2)nc1SCC(=O)c1cccs1 do in these assays?
KCNQ2 block: inactive; KCNQ2 pot: 12*

Results for FC(F)(F)c1ccc(Nc2nnnc3ccccc23)cc1 ?
KCNQ2 block: inactive

What do the screens show for `COc1cccc(NC(=O)c2cc(-c3ccc(OC)cc3OC)nc3ccccc23)c1`?
KCNQ2 block: -6.4*; KCNQ2 pot: -6.4

Results for Cc1onc(-c2ccccc2Cl)c1C(=O)N1CCN(c2ccc(F)cc2)CC1 ?
KCNQ2 block: inactive

What do the screens show for `O=C(O)C(Cc1ccccc1)N1C(=O)c2ccccc2C1=O` (stereo not given)?
KCNQ2 block: inactive; KCNQ2 pot: 1.3

What do the screens show for `CCCCC(O)(c1ccc(OC)cc1)C(CN1CCOCC1)c1ccccc1` (stereo not given)?
KCNQ2 block: inactive; KCNQ2 pot: 0.75

What do the screens show for `COc1ccc(Br)cc1-c1nc(C)c(C(C)=O)n1O`?
KCNQ2 block: -7.2*; KCNQ2 pot: -7.2

Results for Cc1cccc2c1OCC/C2=N\NC(=O)COc1ccccc1 ?
KCNQ2 block: -7.3*; KCNQ2 pot: -7.3

What do the screens show for `Cc1nn(C)cc1/C=C1\SC(=S)NC1=O`?
KCNQ2 block: inactive; KCNQ2 pot: 0.35

Results for Cn1c(=O)c2ccccc2n(Cc2cccc(F)c2)c1=O ?
KCNQ2 block: inactive; KCNQ2 pot: 1

Results for CCc1nc(C)cn1S(=O)(=O)c1cc(F)ccc1OC ?
KCNQ2 block: inactive; KCNQ2 pot: 1.9

How did C[C@@H]1CC=C[C@H]2[C@H]1C(=O)N(Cc1ccccc1)[C@H]2c1ccc(-c2ccc(F)cc2)cc1F do in these assays?
KCNQ2 block: inactive

How did CCCCCn1c(=S)[nH]c2ncccc2c1=O do in these assays?
KCNQ2 block: inactive; KCNQ2 pot: 3.1

Results for O=C(c1ccco1)N1CCCC(c2nc3c(nnn3Cc3cccc(Cl)c3)c(=O)[nH]2)C1 (stereo not given) ?
KCNQ2 block: inactive; KCNQ2 pot: 0.55

How did Cc1nn(C(C)(C)C)c(OC(=O)c2ccco2)c1Sc1ccccc1 do in these assays?
KCNQ2 block: -6.1*; KCNQ2 pot: -6.1

Results for COc1ccccc1/C=C/C(=O)NCC(=O)N=Nc1c(O)[nH]c2ccccc12 ?
KCNQ2 block: inactive; KCNQ2 pot: 0.91

How did CC(=O)N1c2ccc(S(=O)(=O)N(C)Cc3ccco3)cc2CC1C (stereo not given) do in these assays?
KCNQ2 block: inactive

How did C(=C\c1ccccc1)/CSc1nnc(-c2ccncc2)n1Cc1ccco1 do in these assays?
KCNQ2 block: inactive

How did CN(C)CCN(C(=O)c1ccc2c(c1)OCCO2)c1nc2ccc(Cl)cc2s1 do in these assays?
KCNQ2 block: inactive; KCNQ2 pot: 0.29

How did CCC(C)Sc1cc(-c2nc3ccccn3c2NC2CCCCC2)ccc1OC (stereo not given) do in these assays?
KCNQ2 block: inactive; KCNQ2 pot: 0.01

How did CC1CCN(C(=S)NC(=O)c2cccs2)CC1 do in these assays?
KCNQ2 block: inactive; KCNQ2 pot: 4

What do the screens show for `COc1ccc(CCNS(=O)(=O)c2c(C)[nH]c(C)c2C(=O)N2CCCCC2)cc1OC`?
KCNQ2 block: inactive

Results for O=C(CN1CCc2ccccc2C1)NCC(=O)Nc1ccc(F)cc1 ?
KCNQ2 block: inactive

How did COc1cc(C(=O)NC(=S)N(CCc2ccccc2)CCc2ccccc2)cc(OC)c1OC do in these assays?
KCNQ2 block: inactive; KCNQ2 pot: 18*

How did O=c1[nH]cccc1-c1nc2ccccc2n1Cc1cccc(F)c1 do in these assays?
KCNQ2 block: inactive

What do the screens show for `COC(=O)c1cccc(NC(=O)C(C)(C)C)c1`?
KCNQ2 block: inactive; KCNQ2 pot: 1

How did CCOc1cc(S(=O)(=O)N2CCN(C(=O)c3ccco3)CC2)ccc1F do in these assays?
KCNQ2 block: inactive; KCNQ2 pot: 0.69

How did Cc1ccc(-c2ccc(/C=N/NC(=O)Cc3nnc(N)s3)o2)cc1Cl do in these assays?
KCNQ2 block: inactive

How did CCCn1c(=O)c(Br)cn(-c2ccccc2C)c1=O do in these assays?
KCNQ2 block: inactive

What do the screens show for `CCCCNc1nc(=S)n(-c2ccccc2)c(C)c1C(C)=O`?
KCNQ2 block: inactive; KCNQ2 pot: 0.72

What do the screens show for `CN(Cc1ccccc1)C(=S)NC(=O)c1ccc(-c2ccccc2)cc1`?
KCNQ2 block: inactive; KCNQ2 pot: 7.1*

Results for O=C(CCN1CCN(Cc2ccccc2)CC1)NNC(=O)Nc1cccc([N+](=O)[O-])c1 ?
KCNQ2 block: inactive

What do the screens show for `O=C(Nc1cccnc1)c1cc(-c2ccc(Br)cc2)nc2ccccc12`?
KCNQ2 block: -6.3*; KCNQ2 pot: -6.3

Results for O=C(c1cccc(Cl)c1)N1CCC(=O)N(C(COCc2cccc(Cl)c2)Cc2ccccc2)CC1 (stereo not given) ?
KCNQ2 block: inactive

What do the screens show for `CC(C)Cc1nc2n[nH]c(N)c2c2c1CCCC2`?
KCNQ2 block: inactive; KCNQ2 pot: 2.6

How did COc1ccccc1CNc1cc(CSc2ccc(Cl)cc2)nc(C)n1 do in these assays?
KCNQ2 block: -6.1*; KCNQ2 pot: -6.1

Results for O=C(CCCC(=O)OCC(Cl)=C(Cl)Cl)Nc1ccc(F)cc1 ?
KCNQ2 block: inactive; KCNQ2 pot: 9.2*

What do the screens show for `C/C(CC(=O)Nc1ccc(C)c(Cl)c1)=N\NC(=O)c1ccccn1`?
KCNQ2 block: inactive; KCNQ2 pot: 0.05

Results for CC1=Nc2ccc(Br)cc2C(c2ccccc2)N1CC(=O)NN (stereo not given) ?
KCNQ2 block: inactive; KCNQ2 pot: 1.6

What do the screens show for `COc1cc(N/N=C(\C)c2ccc(O)c(C)c2)nc(-c2ccccc2)n1`?
KCNQ2 block: inactive

What do the screens show for `CC(=O)N1CCc2cc(S(=O)(=O)C(C)CC(=O)Nc3ccc(OC(F)(F)F)cc3)ccc21` (stereo not given)?
KCNQ2 block: inactive; KCNQ2 pot: 1.2

Results for Cc1ccc(C(=O)Nc2cc(C(F)(F)F)ccc2N2CCCCC2)cc1[N+](=O)[O-] ?
KCNQ2 block: -7.2*; KCNQ2 pot: -7.2

What do the screens show for `CCCCC(CC)CNC(=O)c1ccc2c(c1)OCO2` (stereo not given)?
KCNQ2 block: -7*; KCNQ2 pot: -7

What do the screens show for `COc1ccc(NC(=O)C(=O)NNC(=O)COc2ccc(OC)cc2)cc1`?
KCNQ2 block: inactive; KCNQ2 pot: 1.8
